Bioassay records: PubChem, Broad Institute
C diff HTS = inhibitors of Clostridium difficile growth; Clostridium difficile clinical isolate growth, OD600, 24 h; active compounds read low; growth activity, negative = inhibition, % at 16 µg/mL (by protocol); 86,000 tested, 0.25% active; AID 1259249;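 active = mean growth activity at or below -80% and every replicate also at or below -80%; inconclusive = mean at or below -80% but some replicate above -80%; inactive = mean growth activity above -80%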;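 also: 0% = DMSO wells and -100% = levofloxacin 16 µg/mL wells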
Pf Dd2 inh = blocks growth of Plasmodium falciparum Dd2 parasites | P. falciparum Dd2 growth, SYBR Green, 72 h; active compounds read low | activity change, % at 10 µM | 94,000 tested, 2.3% active | AID 1159554; in the data active = activity change below about -80%; inconclusive = no clear call, values can overlap the other calls
T cruzi growth-1 = blocks T. cruzi growth in NIH3T3 culture | T. cruzi beta-gal in NIH3T3, GalScreen luminescence, 90 h | inhibition, % at 8.34 µM | 77,000 tested, 5.9% active | AID 624255;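 active = mean inhibition above about 93%, with at least 55% of replicates each passing it, limit read from the data, passing the limit was not always enough; inconclusive = only one of those two conditions holds; inactive = neither condition holds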
T cruzi growth-2 = blocks T. cruzi growth in NIH3T3 host cells | shares compounds with T cruzi growth-1 | T. cruzi beta-gal in NIH3T3, GalScreen luminescence, 90 h | inhibition, % at 8.35 µM | 5,600 tested, 72% active;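 active = mean replicate inhibition above about 95% and at least 55% of replicates individually reaching it, limit read from the data; inconclusive = only one of the two criteria is met; inactive = neither criterion is met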
T cruzi growth-3 = inhibitors of T. cruzi proliferation. shares compounds with T cruzi growth-1. T. cruzi beta-gal in NIH3T3, GalScreen luminescence, 90 h. inhibition, % at 2.09 µM. 5,600 tested, 21% active. AID 651740;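 active = mean inhibition above about 95%, with at least 55% of replicates also reaching it, limit read from the data; inconclusive = meets just one of the two conditions; inactive = meets neither condition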;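 also: plate controls were neutral control median for no effect and positive control median for full effect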
3T3 cytotox = cytotoxicity in mouse NIH/3T3 fibroblasts. AID 651742. cytotoxicity (signal decrease), % at 8.35 µM. NIH/3T3 viability, CellTiter-Glo ATP luminescence, 90 h. 5,600 tested, 14% active. shares compounds with T cruzi growth-1;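 active = mean signal decrease across replicates above about 35% based on untreated-well scatter, with enough replicates individually passing, limit read from the data; inconclusive = no rule stated though some were filed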;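 also: 0% = median of neutral control wells and 100% = median of positive control wells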
NIH3T3 tox 2 = kills mouse NIH/3T3 fibroblasts; shares compounds with T cruzi growth-1; 5,600 tested, 56% active; NIH/3T3 viability, CellTiter-Glo ATP luminescence, 90 h; inhibition, % at 24.9 µM; AID 651744;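 active = mean loss of cell viability signal at or above a set limit, and enough replicates individually reaching it; inconclusive = meets only the mean limit or only the replicate share; inactive = meets neither condition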;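 also: 0% = median of neutral control wells and 100% = median of positive control wells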
Numbers without * were called inactive; ? = inconclusive; . = no result given. Only some compounds are listed: those with a hit (about 6.7% of all), similar ones and a draw of the others.

SMILES | C diff HTS | Pf Dd2 inh | T cruzi growth-1 | T cruzi growth-2 | T cruzi growth-3 | 3T3 cytotox | NIH3T3 tox 2
CC(C)NC(=O)N(C)C[C@@H]1Oc2ccc(NC(=O)NC3CCCCC3)cc2C(=O)N([C@H](C)CO)C[C@@H]1C | -7 | 6 | -21 | . | . | . | .
COc1ccc(NC(=O)Nc2ccc3c(c2)C(=O)N([C@@H](C)CO)C[C@@H](C)[C@@H](CN(C)C(=O)Nc2cccc4ccccc24)OCCCC[C@H](C)O3)cc1 | -4 | -79 | 32 | . | . | . | .
C[C@@H]1CN([C@H](C)CO)C(=O)c2cccc(NS(=O)(=O)c3ccc(F)cc3)c2O[C@@H]1CN(C)C(=O)Nc1cccc2ccccc12 | -10 | -32 | 25 | . | . | . | .
CCCC#Cc1ccc2c(c1)O[C@@H](CN(C)Cc1ccncc1)[C@@H](C)CN([C@H](C)CO)S2(=O)=O | 6 | -27 | 114* | 105* | 90 | 32 | -2
Cc1noc(C)c1NC(=O)N1C[C@H](O)COC[C@H]2O[C@H](CC(=O)NCC3CC3)CC[C@@H]21 | -4 | . | -47 | . | . | . | .
O=C(C[C@@H]1CC[C@@H]2[C@H](COC[C@H](O)CN2S(=O)(=O)c2cccc(Cl)c2)O1)NCc1ccc2c(c1)OCO2 | . | 5 | 15 | . | . | . | .
C[C@@H]1CCCCO[C@@H](CN(C)S(=O)(=O)c2ccc(F)cc2)[C@@H](C)CN([C@H](C)CO)C(=O)c2cc(NC(=O)Nc3ccc4c(c3)OCO4)ccc2O1 | 9 | -75 | 35 | . | . | . | .
C[C@@H]1CCCCO[C@@H](CN(C)C(=O)CCC(F)(F)F)[C@H](C)CN([C@@H](C)CO)C(=O)c2cc(NC(=O)CCC(F)(F)F)ccc2O1 | 1 | -4 | . | . | . | . | .
CC(C)CC#Cc1ccc2c(c1)O[C@@H](CN(C)C(=O)Nc1ccccc1)[C@H](C)CN([C@H](C)CO)S2(=O)=O | 2 | -43 | 121* | 108* | 93 | 23 | 88*
CC(C)NC(=O)N(C)C[C@@H]1Oc2cc(C#Cc3cccc(F)c3)ccc2S(=O)(=O)N([C@H](C)CO)C[C@@H]1C | -15 | -57 | 61 | . | . | . | .
C[C@@H]1CCCCO[C@H](CN(C)C(=O)Nc2ccc(C(F)(F)F)cc2)[C@H](C)CN([C@H](C)CO)C(=O)c2cc(NC(=O)C3CCCCC3)ccc2O1 | 13 | -72 | 92 | . | . | . | .
N#Cc1cccc(-c2ccc3c(c2)[C@@H]2[C@@H](CCN2C(=O)c2ccncc2)[C@@H](CO)N3)c1 | -3 | -61 | 103* | 97* | 8 | 3 | 8
C[C@H](CO)N1C[C@H](C)[C@@H](CN(C)CC2CCCCC2)OCCCC[C@H](C)Oc2ccc(NC(=O)C3CCCCC3)cc2C1=O | 7 | -2 | 65 | . | . | . | .
CC(=O)NC[C@H]1[C@H](c2ccc(C3=CCCC3)cc2)[C@H](CO)N1C(=O)NC(C)C | -6 | -4 | -21 | . | . | . | .
CN(C)C(=O)C[C@@H]1C[C@@H]2c3cc(NC(=O)C4CCC4)ccc3O[C@@H]2[C@H](CO)O1 | -1 | -9 | 26 | . | . | . | .
C[C@H]1CN([C@@H](C)CO)S(=O)(=O)c2ccc(C#CCC3CCCC3)cc2O[C@H]1CN(C)C(=O)CC1CC1 | 21 | -54 | 122* | ? | 85 | -4 | 104*
C[C@@H](O)C#Cc1ccc2c(c1)O[C@@H](CN(C)C(=O)Nc1ccccc1)[C@@H](C)CN([C@@H](C)CO)S2(=O)=O | 1 | -25 | 71 | . | . | . | .
COCC#Cc1ccc([C@H]2[C@H](CO)N3CCCCN(Cc4cccnc4)C[C@@H]23)cc1 | 1 | 6 | 102* | 101* | 86 | 13 | 5
Cc1cccc(-c2ccc([C@@H]3[C@H]4CN(C(=O)Cc5ccccn5)CC(=O)N4[C@H]3CO)cc2)c1 | 4 | -12 | . | . | . | . | .
C[C@@H]1CCCCO[C@H](CN(C)C(=O)Cc2ccccc2)[C@H](C)CN([C@H](C)CO)C(=O)c2cc(NC(=O)Nc3ccc(F)cc3)ccc2O1 | 3 | -85* | 103* | 107* | 108* | -21 | 2
O=C(NCc1ccccn1)[C@@H]1[C@@H](CO)[C@@H]2Cn3c(cccc3=O)[C@H]1N2CC1CCCCC1 | 5 | -13 | 10 | . | . | . | .
C[C@@H]1CCCCO[C@@H](CN(C)Cc2ccc(Cl)c(Cl)c2)[C@H](C)CN([C@@H](C)CO)C(=O)c2cc(NS(=O)(=O)c3cccs3)ccc2O1 | -2 | -52 | ? | 96* | 108* | 118* | 103*
COc1ccccc1-c1ccc2c(c1)O[C@H](CN(C)S(=O)(=O)c1ccccc1)[C@H](C)CN([C@@H](C)CO)S2(=O)=O | 9 | -51 | ? | 103* | 63 | 17 | 44*
C=CCNC(=O)[C@@H]1[C@H]2C(=O)O[C@H](c3ccccc3)[C@H](c3ccccc3)N2[C@H](c2ccc(O)cc2)[C@@]12C(=O)N(C(=O)OCCOC)c1ccc(C#Cc3ccc(OC)cc3)cc12 | 3 | . | . | . | . | . | .
Cc1cccc(S(=O)(=O)N2C[C@@H]3[C@H](c4ccccc42)[C@H](CO)N3CC2CCCC2)c1 | 35 | -21 | 98* | 104* | 72 | 11 | 99*
SMILES | C diff HTS | Pf Dd2 inh | T cruzi growth-1 | T cruzi growth-2 | T cruzi growth-3 | 3T3 cytotox | NIH3T3 tox 2
COc1cccc(S(=O)(=O)N2CCCCN3[C@@H](CO)[C@H](c4ccc(-c5cccnc5)cc4)[C@@H]3C2)c1 | -8 | 4 | 107* | 100* | 43 | ? | 38*
CO[C@H]1CC[C@@H]2CCN(C)C(=O)[C@H](C)[C@@H](OC)CN(C)C(=O)c3cc(C#N)ccc3OC[C@@H]1O2 | . | 17 | -54 | . | . | . | .
O=C(C[C@@H]1CC[C@@H](NS(=O)(=O)c2ccc(F)cc2)[C@@H](CO)O1)NCCN1CCCCC1 | -4 | 7 | 57 | . | . | . | .
O=C(Nc1cccc(F)c1)N1CCCCN2[C@H](CO)[C@@H](c3ccc(C#CC4CC4)cc3)[C@@H]2C1 | 61 | -10 | 110* | 106* | 104* | 23 | 104*
C[C@@H]1CN([C@@H](C)CO)C(=O)Cc2cc(NC(=O)Cn3cnnn3)ccc2O[C@H]1CN(C)CC1CCCCC1 | -2 | -14 | 51 | . | . | . | .
C[C@H]1CN([C@@H](C)CO)C(=O)CCCn2nncc2CO[C@@H]1CN(C)C(=O)CCCN(C)C | . | 4 | 18 | . | . | . | .
COc1ccccc1S(=O)(=O)N(C)C[C@H]1Oc2ncc(Br)cc2C(=O)N([C@@H](C)CO)C[C@H]1C | -5 | 43 | . | . | . | . | .
CCC(=O)NC[C@H]1N[C@H](CO)[C@@H]1c1ccc(-c2ccccc2F)cc1 | -6 | -2 | . | . | . | . | .
COc1ccc(CN(C)C[C@H]2OCCCC[C@H](C)Oc3ccc(NS(=O)(=O)c4ccc(Cl)cc4)cc3C(=O)N([C@H](C)CO)C[C@@H]2C)cc1 | -1 | -38 | 89 | . | . | . | .
O=C(C1CC1)N1CCCCN2[C@@H](CO)[C@@H](c3ccc(-c4ccncc4)cc3)[C@@H]2C1 | -5 | 17 | -132 | . | . | . | .
CCCN(C)C[C@@H]1OCCCC[C@H](C)Oc2ccc(NC(=O)Nc3ccc(C(F)(F)F)cc3)cc2C(=O)N([C@H](C)CO)C[C@@H]1C | -28 | -77 | 61 | . | . | . | .
